# Among all 39,000 compounds or so, about 500 (1.3%) were called active. For the sample, actives were picked, then their nearest neighbours and some compounds at random.
# Test system: S. aureus RN4220
# Assay: growth inhibition call (relative growth <= 0.2)
# Conditions: 50 µM
row,Structure (SMILES),growth inhibition call
1,NCC1OC(OC2C(CO)OC(OC3C(O)C(N)CC(N)C3OC3OC(CN)C(O)C(O)C3N)C2O)C(N)C(O)C1O.O=S(=O)(O)O.O=S(=O)(O)O.O=S(=O)(O)O (centres undefined),inactive
2,CSc1cccc2sc(Nc3ccc(Cl)cc3)nc12,active
3,COc1ccccc1NC(=O)N(C)C[C@H]1Oc2ncc(C#CCN(C)C)cc2C(=O)N([C@@H](C)CO)C[C@@H]1C,inactive
4,O=C(C[C@@H]1CC[C@@H]2[C@H](COC[C@H](O)CN2C(=O)Nc2cccc(Cl)c2)O1)NCCCN1CCOCC1,active
5,C[C@@H]1CN([C@@H](C)CO)C(=O)c2cc(NC(=O)NC3CCCCC3)ccc2O[C@@H]1CN(C)Cc1ccc(Oc2ccccc2)cc1,inactive
6,Cn1c(=O)sn(-c2ccccc2)c1=O,inactive
7,OCC(O)C(O)C(O)C(O)CO (centres undefined),inactive
8,COCCNC(=O)C[C@@H]1CC[C@H]2[C@@H](COC[C@H](O)CN2S(=O)(=O)c2ccccc2C)O1,inactive
9,Cc1c2oc3c(C)ccc(C(=O)N[C@@H]4C(=O)N[C@H](C(C)C)C(=O)N5CCC[C@H]5C(=O)N(C)CC(=O)N(C)[C@@H](C(C)C)C(=O)O[C@@H]4C)c3nc-2c(C(=O)N[C@@H]2C(=O)N[C@H](C(C)C)C(=O)N3CCC[C@H]3C(=O)N(C)CC(=O)N(C)[C@@H](C(C)C)C(=O)O[C@@H]2C)c(N)c1=O,inactive
10,CC(C)(O/N=C(\C(=O)N[C@@H]1C(=O)N2C(C(=O)O)=C(C[N+]3(CCNC(=O)c4ccc(O)c(O)c4Cl)CCCC3)CS[C@H]12)c1csc(N)n1)C(=O)O,inactive
11,COc1ccccc1CNC(=O)C[C@@H]1CC[C@H]2[C@@H](COC[C@@H](O)CN2C(=O)Nc2ccc(Cl)cc2)O1,inactive
12,Cn1cnc(CCNC(=O)C[C@H]2CC[C@@H]3[C@H](COC[C@@H](O)CN3C(=O)Nc3ccc(C(F)(F)F)cc3)O2)c1,inactive
13,C[C@H]1CN([C@@H](C)CO)C(=O)c2cccc(NC(=O)c3cnccn3)c2O[C@@H]1CN(C)Cc1ccncc1,inactive
14,C[C@@H]1CN([C@H](C)CO)C(=O)Cc2cc(NC(=O)Nc3ccc(C(F)(F)F)cc3)ccc2O[C@@H]1CN(C)C(=O)Nc1cccc2ccccc12,inactive
15,CNC[C@H]1OCCCC[C@@H](C)Oc2ccc(NC(=O)Nc3ccc(C(F)(F)F)cc3)cc2C(=O)N([C@H](C)CO)C[C@H]1C,active
16,O=C(c1cccnc1)N1C[C@H]2[C@@H](c3ccccc31)[C@H](CO)N2C(=O)CN1CCOCC1,inactive
17,CCn1cc(C(=O)N2CCN(C)CC2)c(=O)c2cc(S(=O)(=O)N(C)C)ccc21,inactive
18,COc1ccc(-c2ccc3c(c2)O[C@H](CN(C)CC2CCOCC2)[C@@H](C)CN([C@H](C)CO)S3(=O)=O)cc1,inactive
19,C[C@H]1c2cccc(O)c2C(=O)C2=C(O)[C@]3(O)C(=O)[C@@H](C(N)=O)C(=O)[C@@H](N(C)C)[C@@H]3[C@@H](O)[C@@H]21,active
20,C[C@@H]1CN([C@@H](C)CO)C(=O)c2cc(NC(=O)c3ccccc3)ccc2O[C@@H](C)CCCCO[C@H]1CN(C)Cc1ccc2c(c1)OCO2,inactive

row,Structure (SMILES),growth inhibition call
1,CCCC#Cc1ccc2c(c1)O[C@@H](CN(C)S(=O)(=O)c1cccc(F)c1)[C@@H](C)CN([C@H](C)CO)S2(=O)=O,inactive
2,O=C(C[C@H]1CC[C@@H]2[C@H](COC[C@H](O)CN2C(=O)Nc2ccc(Cl)cc2)O1)NCCc1ccncc1,inactive
3,C[C@@H]1CCCCO[C@@H](CN(C)C(=O)C2CCCCC2)[C@@H](C)CN([C@@H](C)CO)C(=O)c2cc(NC(=O)Nc3ccc(C(F)(F)F)cc3)ccc2O1,inactive
4,C[C@H]1CN([C@@H](C)CO)C(=O)Cc2cc(NC(=O)Cn3cnnn3)ccc2O[C@H]1CN(C)C(=O)Nc1ccccc1,inactive
5,CC(C)N1C[C@H](C)[C@@H](CN(C)Cc2ccc(Oc3ccccc3)cc2)Oc2c(NC(=O)C3CCNCC3)cccc2C1=O,active
6,Cc1cc(C)n([C@@H](CC(=O)O)C(=O)O)n1,inactive
7,CO[C@H](CN(C)C(=O)Nc1ccc(C(F)(F)F)cc1)[C@@H](C)CN(Cc1ccccc1Cl)[C@H](C)CO,inactive
8,Cc1noc(C)c1NC(=O)Nc1ccc2c(c1)C(=O)N([C@H](C)CO)C[C@@H](C)[C@@H](CN(C)S(=O)(=O)c1ccc(Cl)cc1)OCCCC[C@H](C)O2,inactive
9,COc1cc(CN2CCC(C(=O)N[C@@H](c3ccc(-c4ccccc4)cc3)c3cnccn3)CC2)cc(OC)c1,inactive
10,C[C@H]1CN([C@@H](C)CO)C(=O)c2cc(NC(=O)NC3CCCCC3)ccc2O[C@H]1CN(C)C(=O)Nc1cccc2ccccc12,inactive
11,C[C@H]1CN([C@@H](C)CO)C(=O)c2cccc(NC(=O)C3CCCCC3)c2O[C@H]1CN(C)C(=O)Nc1ccc(C(F)(F)F)cc1,inactive
12,COc1ccc2c3c([nH]c2c1)[C@H](CO)N(C[C@]13CCN(CC1)Cc1ccc(cc1)F)C(=O)Nc1ccc(cc1)F,inactive
13,CN[C@@H]1[C@@H](O)[C@@H](O[C@@H]2[C@@H](O)[C@H](O[C@H]3OC(CN)=CC[C@H]3N)[C@@H](N)C[C@H]2N)OC[C@]1(C)O,inactive
14,C[C@@H]1CN([C@H](C)CO)C(=O)c2cc(NC(=O)CCN3CCOCC3)ccc2O[C@H]1CN(C)C(=O)Nc1ccc2c(c1)OCO2,inactive
15,CC(C)Oc1cccc(CC(=O)N2CCC[C@](CC[N+]34CCC(c5ccccc5)(CC3)CC4)(c3ccc(Cl)c(Cl)c3)C2)c1,active
16,O=C(N[C@@H](c1ccc(-c2ccccc2)cc1)c1cnccn1)C1CCN(CCCOc2ccccc2)CC1,inactive
17,COc1ccc2c3c([nH]c2c1)[C@H](CO)N(C[C@]13CN(CCc2ccccc2)C1)C(=O)CN1CCOCC1,inactive
18,C[C@@H]1CN([C@H](C)CO)C(=O)c2cc(NC(=O)Nc3ccc(C(F)(F)F)cc3)ccc2O[C@@H]1CN(C)Cc1ccc(C(F)(F)F)cc1,inactive
19,C[C@@H]1CN([C@H](C)CO)C(=O)c2cc(C#Cc3ccccc3F)cnc2O[C@H]1CN(C)S(=O)(=O)c1ccccc1,inactive

# — the antibiotic and cytotoxicity screens of Wong et al. (2023)
